Source: PubChem BioAssay (EPA / NIEHS)
Results filed as inconclusive are left out. Calls of active or inactive are those of the source. Rule for the calls: active = hit-call score of the fitted dose curve at least 0.9, where 1 is the maximum; inconclusive = response in the unintended direction; inactive = score below 0.9.

Molecular target: Estrogen-related receptor gamma (Homo sapiens) (UniProt P62508)
Test: ATG_ERRg_TRANS: Attagene TRANS-FACTORIAL HepG2 Assay for human Estrogen-Related Receptor gamma (ERRg) (AID 2282977);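 note: hits increase reporter signal over DMSO so potencies reflect activators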
Conditions: HepG2 Attagene TRANS reporter, ERRg transactivation
Protocol: ATG_TRANS is a cell-based, multiplexed-readout assay that uses HepG2, a human liver cell line, with measurements taken at 24 hours after chemical dosing in a 24-well plate.ATG_ERRg_TRANS is one of 30 assay component(s) measured or calculated from the ATG_TRANS assay. It is designed to make measurements of mRNA induction, a form of inducible reporter, as detected with fluorescence intensity signals by Reverse transcription polymerase chain reaction (RT-PCR) and Capillary electrophoresis technology.Data from the assay component ATG_ERRg_TRANS was analyzed into 1 assay endpoint. This assay endpoint, ATG_ERRg_TRANS, was analyzed in the positive analysis fitting direction relative to DMSO as the negative control and baseline of activity. Using a type of inducible reporter, measures of mRNA for gain-of-signal activity can be used to understand the reporter gene at the transcription factor-level as they relate to the gene ESRRG. Furthermore, this assay endpoint can be referred to as a primary readout, because this assay has produced multiple assay endpoints where this one serves a reporter gene function. To generalize the intended target to other relatable targets, this assay endpoint is annotated to the nuclear receptor intended target family, where the subfamily is steroidal.
Human liver HepG2 cells are transiently transfected with multiple reporter transcription units (MRTUs) in 6-well plates using FuGene 6 reagent (Roche; 3 ml FuGene/1 mg DNA). The MRTU constructs are regulated by a cis-regulating element (promoter). […] A major difference between the CIS and TRANS system is that in CIS activities of endogenous TFs are measured, whereas the TRANS assay evaluates changes in activities of exogenous, chimeric NR-Gal4 proteins. […] At the end of 24 hour incubation, total RNA was isolated using TriZol reagent (Invitrogen). The isolated RNA is then reverse-transcribed using oligo(dT) primer and Mo-MLV reverse transcriptase (Invitrogen) with DNAse I (Ambion) treatment for 30 min. The one-tenth of the produced cDNA was amplified by PCR using Taq DNA polymerase (Invitrogen) and two reporter sequence-specific primers. The PCR products were fluorescently labeled by primer extension with 6-arboxyfluorescein (6-FAM) 5'-labeled reporter sequence-specific primer (2 min at 95 C, 20 s at 68 C and 10 min at 72 C) and these products were digested with 5U of HpaI (New England Biolabs) for 2h at 37 C. The fragments were purified using Qiaquick PCR columns (Qiagen), analyzed on an ABI 3130xL genetic analyzer (Applied Biosystems) with peak positions identified by using a set of X-rhodamine (ROX)-labeled MapMarker1000 molecular weight standards (BioVentures). The raw capillary electrophoresis data was processed using Attagraph software (Attagene).

Sequence of Estrogen-related receptor gamma (Homo sapiens) (P62508 whole entry, looked up): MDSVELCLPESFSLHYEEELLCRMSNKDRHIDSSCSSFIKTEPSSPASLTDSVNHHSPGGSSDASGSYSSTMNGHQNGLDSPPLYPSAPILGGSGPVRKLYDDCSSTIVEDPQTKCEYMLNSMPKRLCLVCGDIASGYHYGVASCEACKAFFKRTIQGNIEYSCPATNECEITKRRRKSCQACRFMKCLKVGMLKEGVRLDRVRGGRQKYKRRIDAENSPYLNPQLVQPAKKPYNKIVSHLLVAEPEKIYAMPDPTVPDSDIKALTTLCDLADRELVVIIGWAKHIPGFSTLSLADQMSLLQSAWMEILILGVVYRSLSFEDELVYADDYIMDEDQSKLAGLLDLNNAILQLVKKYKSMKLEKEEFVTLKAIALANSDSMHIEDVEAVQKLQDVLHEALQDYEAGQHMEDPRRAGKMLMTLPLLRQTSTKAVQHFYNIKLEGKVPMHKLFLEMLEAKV

Row | Compound | outcome
1 | O=C(O)C(F)(F)C(F)(F)C(F)(F)C(F)(F)C(F)(F)C(F)(F)C(F)(F)C(F)(F)C(F)(F)F | inactive
2 | CCC(C)(CC)c1cc(NC(=O)c2c(OC)cccc2OC)on1 | inactive
3 | ClC1=C(Cl)[C@]2(Cl)[C@@H]3[C@H]4C[C@H]([C@@H]5O[C@H]45)[C@@H]3[C@@]1(Cl)C2(Cl)Cl | inactive
4 | CN(C)CCO | inactive
5 | CCC(C)(c1ccc(O)cc1)c1ccc(O)cc1 | inactive
6 | O=S(=O)(O)C(F)(F)C(F)(F)C(F)(F)C(F)(F)F | inactive
7 | C[C@]12CCC(=O)C=C1CC[C@@H]1[C@@H]2CC[C@]2(C)C(=O)CC[C@@H]12 | inactive
8 | OCC(O)CO | inactive
9 | CCC(C)c1cc([N+](=O)[O-])cc([N+](=O)[O-])c1O (stereo not given) | inactive
10 | ClC(Cl)=C(c1ccc(Cl)cc1)c1ccc(Cl)cc1 | inactive
11 | Oc1ccc(Cl)cc1Cl | inactive
12 | C=CC(N)=O | inactive
13 | Cc1cc(O)ccc1Cl | inactive
14 | CC(C)(O)C(=O)Nc1ccc([N+](=O)[O-])c(C(F)(F)F)c1 | inactive
15 | Clc1ccc(C(c2ccccc2Cl)C(Cl)(Cl)Cl)cc1 (stereo not given) | inactive
